Data from the supplement of paper PMC6555819.

Assays:
Assay in all cases: PBM binding z-score (relative to random genomic background probes); higher = stronger binding; sequences stand for … in GC…GCGATTGACAGCGTAGAATGAAGG
[1] = tested on: PPARg:RXRa DBDmut IVT, anti-RXR (DBD mutation: RXRa K156A/R161A, NR concentration 270 nM, RXRa partner concentration 90 nM)
How it was run: (§1)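 Custom Agilent 4×180K protein-binding microarrays carried double-stranded probes, each with a 34-nt variable region. These regions held direct-repeat seeds, single-nucleotide variants, half-site ablations and random human genomic background sequences. Ligand-free nuclear receptor dimers were incubated on the arrays for 1 h, antibodies against each partner (one per run) detected binding, and scanned fluorescence was regression-normalized. Binding z-scores take the random background probes as reference.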

[2] = tested on: PPARg:RXRa IVT, anti-PPARg (NR concentration 270 nM, RXRa partner concentration 90 nM)
How it was run: as §1

[3] = tested on: PPARg DBDmut:RXRa IVT, anti-PPARg (DBD mutation: PPARg1 K132A/R137A, NR concentration 270 nM, RXRa partner concentration 90 nM)
How it was run: as §1

[4] = tested on: PPARg DBDmut IVT, anti-PPARg (DBD mutation: PPARg1 K132A/R137A, NR concentration 270 nM)
How it was run: as §1

[5] = tested on: PPARg homodimer (NR concentration 180 nM)
How it was run: as §1

[6] = tested on: PXR:RXRa (NR concentration 270 nM, RXRa partner concentration 90 nM)
How it was run: as §1

[7] = tested on: PXR homodimer (NR concentration 270 nM)
How it was run: as §1

[8] = tested on: RARa:RXR (NR concentration 270 nM, RXRa partner concentration 90 nM)
How it was run: as §1

[9] = tested on: RARa homodimer (NR concentration 270 nM)
How it was run: as §1

[10] = tested on: RARb:RXRa (NR concentration 270 nM, RXRa partner concentration 90 nM)
How it was run: as §1

[11] = tested on: RARb homodimer (NR concentration 270 nM)
How it was run: as §1

[12] = tested on: RARg:RXRa (NR concentration 270 nM, RXRa partner concentration 90 nM)
How it was run: as §1

[13] = tested on: RARg homodimer (NR concentration 270 nM)
How it was run: as §1

[14] = tested on: RXRa DBDmut IVT, anti-RXR (DBD mutation: RXRa K156A/R161A, NR concentration 90 nM)
How it was run: as §1

[15] = tested on: RXRa homodimer (NR concentration 180 nM)
How it was run: as §1

[16] = tested on: THRa:RXRa (NR concentration 90 nM, RXRa partner concentration 90 nM)
How it was run: as §1

[17] = tested on: THRa homodimer (NR concentration 90 nM)
How it was run: as §1

[18] = tested on: VDR homodimer (NR concentration 270 nM)
How it was run: as §1

Sequence	PBM binding z-score [1]	PBM binding z-score [2]	PBM binding z-score [3]	PBM binding z-score [4]	PBM binding z-score [5]	PBM binding z-score [6]	PBM binding z-score [7]	PBM binding z-score [8]	PBM binding z-score [9]	PBM binding z-score [10]	PBM binding z-score [11]	PBM binding z-score [12]	PBM binding z-score [13]	PBM binding z-score [14]	PBM binding z-score [15]	PBM binding z-score [16]	PBM binding z-score [17]	PBM binding z-score [18]
TAGCCTAGGTCATGGGCGAGTATACCACGCGAAC	1.54	3.26	0.096	-0.639	0.74	1.53	-0.407	2.3	-0.782	3.91	2.97	4.08	4.15	0.379	3.57	3.11	1.11	0.339
CCTAGTTGGTCTAGGTCACACACGCTATAGGTAC	2.17	3.05	0.258	0.48	2.14	1.4	0.764	2.1	1.82	2.63	3	2.36	2.69	0.925	1.88	2.99	2.78	1.78
AGAATGAGGCTATTAAGATCAGGGAATTGCGGTC	0.775	0.484	0.528	-0.351	-0.817	-0.436	-0.252	-0.197	-0.295	0.119	-0.0206	-0.0314	0.143	0.0802	0.257	0.48	-0.292	-0.448
CGAACGAGGGCATGAGTTGTTAGCAAATGCCGAT	3.23	2.05	-0.603	-0.6	-0.0331	0.251	-0.0972	0.245	-0.393	1.98	0.54	0.951	1.44	2.23	0.556	1.08	-0.284	1.12
CCTACTGGGCCAAAGGTCACTGATTCCAATGCTC	5.75	7.12	0.0303	-0.418	3.54	5.27	1.1	6.62	1.82	4.56	4.91	6.24	5.46	0.634	7.03	3.42	1.29	1.88
TCCAGCAGGCCAGAGGGTCACTCAAGAGGTACGG	0.933	0.217	-0.437	-1.27	0.577	1.45	-0.376	2.3	-0.207	2.2	2.93	2.61	1.71	0.301	2.29	1.7	-0.473	0.227
ATCTCTAGGCAAAGTTCAGTGAAAGATCGATAGA	0.488	0.697	0.713	0.549	0.889	1.8	1.43	1.02	0.783	2.54	2.14	1.79	2.42	1.24	1.06	0.452	-0.26	1.48
CGTACTGGGCCATTCAGAGGTCATTGATCATATG	5.14	4.46	0.379	0.367	2.72	4.91	2.51	4.76	1.17	3.18	4.23	4.62	3.63	1.64	3.95	3.33	1.54	3.81
TCAGTCAGGTGAAGGTAACTCAGGTACGCAGTCG	2.31	1.88	0.527	-0.686	0.571	0.5	0.129	0.701	0.00869	1.52	0.729	0.735	0.793	0.667	0.742	2.32	1.34	-0.131
ATCTCAAGGTAAGACTCAGTTCAGTGAAGAACGC	0.2	0.426	0.753	0.498	0.782	1.47	1.54	0.694	1.1	0.614	0.641	0.668	0.469	0.363	0.542	1.36	0.884	1.5
AGAACGAGGGCACGCTTAGTTGATAGCAGAGTAG	4.36	4.09	0.457	0.676	0.226	0.718	-0.259	1.06	-0.203	2.66	1.38	1.76	2.33	2.1	1.42	1.94	0.257	0.561
ATACCAAGGGGATCGTGAGGTCGTTGATACTAAC	-0.449	-0.121	-0.0494	0.0346	-0.227	1.68	0.87	1.52	-0.222	0.379	1.03	0.522	0.278	0.533	0.933	2.89	1.66	2.27
ATCGAAAGGTCGACGAGGTGACTATACACCGTTT	1.03	2.4	1.08	0.608	1.89	3.44	0.829	3.99	0.449	4.01	3.13	4.44	4.48	1.17	5.08	3.95	1.27	1.11
ATATGTAGGTTGGCTGGGGTCATTCAGACTAGGC	2.56	2.75	1.35	1.7	2.57	5.98	4.44	5.69	0.758	2.62	3.37	3.5	2.19	1.81	5.15	4.72	3.62	5.57
